Source: PubChem (Johns Hopkins Ion Channel Center)
This is a sample that favours compounds with a hit; in the whole collection about 1.6% have one here.
KCNQ2 block = rat KCNQ2 potassium channel inhibitors, primary screen, cell-based, CHO-K1, FluxOR thallium flux, B-score. Potassium voltage-gated channel subfamily KQT member 2 (Rattus norvegicus), O88943. 20 min; active compounds read low. B-score at 10 µM. actives 1.1% (n = 310,000). AID 2156, 2009;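 active means fluorescence ratio B-score at most minus 3 library SDs, with starting brightness B-score within 2 library SDs, cut at about -5.5 in these data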
KCNQ2 enhance = potentiators of rat KCNQ2 potassium channel; B-score at 10 µM; Potassium voltage-gated channel subfamily KQT member 2 (Rattus norvegicus), O88943; actives 0.54% (n = 310,000); CHO-K1 KCNQ2, FluxOR thallium flux fluorescence; active compounds read high;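 active means fluorescence ratio B-score at least 3 SD of library B-scores, with initial fluorescence B-score within 3 of them, cut at about 5.3 in these data; same plate scores as AID 2156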;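 further: B-score of peak minus minimum over baseline fluorescence ratio after K+ and Tl+ stimulus; positive B-score means potentiation of KCNQ2 with more thallium influx and brighter signal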
Starred values were filed as active, the others as inactive; i = inactive; / = not tested or not shown.

SMILES	KCNQ2 block	KCNQ2 enhance
Cc1ccc(N(CC(O)CON=C2c3ccccc3-c3ccccc32)S(C)(=O)=O)cc1 (centres undefined)	i	/
CCN(CC)S(=O)(=O)c1ccc(N2CCOCC2)c(NC(=O)COc2ccc(Cl)cc2)c1	-6.6*	-6.6
CC1=NN(C(N)=S)C(=O)C1N=Nc1cccc2ccccc12 (centres undefined)	i	/
O=C(c1cnn2c(C(F)(F)F)cc(-c3ccc(F)cc3)nc12)N1CCc2ccccc2C1	-6.3*	-6.3
CC(C)CCN1CC(=O)N2Cc3[nH]c4ccccc4c3C[C@H]2C1=O	-7.2*	-7.2
COc1ccc(NC(=O)CCC(=O)Nc2ccc3nc(N4CCOCC4)cc(C)c3c2)c(OC)c1	i	0.24
Oc1c(Br)cc(Br)cc1/C=N/NC(=S)N[C@H]1CC2C=CC1C2 (some centres undefined)	i	0.28
Cc1ccc(Cl)cc1N1CCN(C(=O)c2cn(C)c(=O)c3c2c2ccccc2n3C)CC1	-7.5*	-7.5
CSc1cccc(NC(=S)N(CCCN2CCCC(C)C2)Cc2cccs2)c1 (centres undefined)	i	/
Cc1cc(C)c(C)c(N=Nc2nc3ccccc3n2C)c1C	i	/
CC1(C)CCC[C@@]2(C)CC=C(C(=O)O)[C@@H]3C[C@]312	i	/
CC(C1CC1)N(Cc1ccccc1)C(=S)Nc1ccccc1Cl (centres undefined)	i	1.4
CC(C)n1c(SCC(=O)Nc2nncs2)nnc1-c1ccco1	i	1.7
CCN(CC)CCN1C(=O)C(=O)/C(=C(/O)c2ccc(S(=O)(=O)N3CCOCC3)cc2)C1c1ccc(Cl)cc1 (centres undefined)	i	/
CC(C)(C)OC(=O)NC(CCCCNC=O)C(=O)O (centres undefined)	-6.6*	-6.6
CCC(C)NC(=O)COC(=O)c1oc2ccccc2c1CSc1ccc(Cl)cc1 (centres undefined)	-6.1*	-6.1
CCCn1c(O)c(N=NC(=O)c2ccco2)c2ccccc21	i	11*
CC(=O)Nc1ccc(NC(=O)C/C(C)=N/NC(=O)COc2cc(C)c(Br)cc2Br)cc1	i	/
Clc1ccc(C2CSc3c4ncnc-4ncn32)cc1 (centres undefined)	i	0.78
CN(Cc1ccccc1)c1nc2c(c(=O)n(C)c(=O)n2C)n1CCCc1ccccc1	-7.9*	-7.9
NC(=O)c1ccccc1NC(=O)c1ccc2c(c1)OCO2	i	/
COCCNc1nc(-c2ccc(OC)cc2)c(-c2ccc(OC)cc2)s1	i	0.01
O=C(Nc1nnc(-c2ccc(F)cc2)o1)c1cc(Cl)sc1Cl	i	16*
Fc1cccc(Cn2ccc(-c3ccc4c(c3)OCO4)n2)c1	i	/
O=C(c1cc(N2C(=O)C3C4CCC(C4)C3C2=O)ccc1Cl)N1CCN(c2ccccc2F)CC1 (centres undefined)	i	/
SMILES	KCNQ2 block	KCNQ2 enhance
CC(=N\NC(=O)c1ccc([N+](=O)[O-])cc1)/C(=N/O)C(=O)Nc1ccccc1	-5.8*	-5.8
Cc1cccc2cc(C(c3nnnn3Cc3ccccc3)N3CCN(C)CC3)c(=O)[nH]c12 (centres undefined)	i	/
CC(C)CC(=O)NC(=S)Nc1cc(C(F)(F)F)ccc1N1CCOCC1	i	/
CCC(C)(C)NC(=O)c1ccccc1Oc1ccccc1	i	/
Cc1ccc(CSc2nnc(-c3ccc(NS(=O)(=O)c4ccccc4)cc3)o2)cc1	i	/
CC(C)c1nc2ccccc2c2nnc(SCC(=O)NCc3ccco3)n12	i	/
CC(C)c1ccc(NC(=O)CCNS(=O)(=O)c2ccc3[nH]c(=O)oc3c2)cc1	i	1.7
COC(=O)c1c(C(=O)OC)c(-c2ccc(C(C)(C)C)cc2)n2c1CS(=O)C2 (centres undefined)	-8*	-8
C=C(C)Cn1c(SCC#N)nc2ccccc2c1=O	i	0.48
COc1ccc(CN2CCN(C(=O)CC(C)C)CC2)cc1Br	i	/
COC(=O)c1c(-c2ccc(C)cc2)csc1NC(=O)Cc1ccc(OC)c(OC)c1	-6.8*	-6.8
O=C(NCc1ccc2c(c1)OCO2)c1ccc2c(c1)S(=O)(=O)c1ccccc1C2=O	i	0.76
C=CCn1c(C)cc(C(=O)CSc2nc3ccccc3[nH]2)c1C	-7.5*	-7.5
CCn1c(CN2CCN(c3ccc(Cl)cc3)CC2)nc2ccccc21	-5.6*	-5.6
Cc1nc(SC(C(=O)c2ccccc2)c2ccccc2)nc2ccccc12 (centres undefined)	i	/
COCCn1c(SCC(=O)NC(C)c2ccc(F)cc2)nc2ccccc21 (centres undefined)	i	/
C=C1CCN([C@@H](Cc2ccccc2)C(=O)NCc2ccc(Cl)cc2)S(=O)(=O)c2ccccc21	-6*	-6
COc1ccc2cc3cc(C(=O)N4CCN(c5ccccn5)CC4)oc3nc2c1	i	1.9
O=C(/C=C/c1ccccc1O)c1ccco1	i	/
Cc1ccc(S(=O)(=O)N[C@H](C(=O)OCC(=O)N2N=C(c3ccc(Cl)cc3)CC2c2ccco2)C(C)C)cc1 (some centres undefined)	-6.1*	-6.1
COc1cccc(-c2ccc(NC(=O)C3CCCN(Cc4cnc(C)n4C)C3)cc2)c1 (centres undefined)	i	/
O=C(C[n+]1cc(Br)cc2ccccc21)c1ccc(Cl)cc1	-7.5*	-7.5
Brc1ccc(NC(c2ccccc2)c2ccncc2)cc1 (centres undefined)	i	/
CCc1ccc(-c2cc(C(=O)O)c3ccccc3n2)s1	i	0.47
CCOC(=O)c1c(NC(=O)CC2Nc3cc(C)c(C)cc3NC2=O)sc(C)c1C (centres undefined)	i	0.79
SMILES	KCNQ2 block	KCNQ2 enhance
CCC(C(=O)N1CCN(c2cccc(Cl)c2)CC1)c1ccccc1 (centres undefined)	-5.6*	-5.6
OC1c2cc(Br)ccc2N=C2CCCN21 (centres undefined)	-7.7*	-7.7
Cc1cc(O)c(S(=O)(=O)c2ccccc2)c(C)c1NS(=O)(=O)c1ccccc1	i	0.47
Cc1ccc(C)c(NC(=O)CSc2nnc(CSc3nc(C)cc(C)n3)n2Cc2ccco2)c1	i	/
CCOc1ccc(CN(C)C(=O)Cc2c[nH]c3ccccc23)cc1	i	0.93
O=C(CCc1nnc(-c2ccsc2)o1)N1CCc2c(Cl)cccc2C1	i	/
O=C(CN(Cc1ccco1)C(=O)CCC(=O)Nc1ccccn1)NCc1ccccc1	i	0.85
N/C(=N\OC(=O)c1cccc2ccccc12)c1cccc([N+](=O)[O-])c1	i	0.82
CC(OC(=O)CCc1nc2ccccc2c(=O)[nH]1)C(=O)c1ccc(C(C)(C)C)cc1 (centres undefined)	i	0.96
Cc1cccc(C(=O)Nc2ccc(C(=O)/C=C/c3ccncc3)cc2)c1	-6*	-6
COc1cc(NC(=O)C(=O)NNC(=O)C2CCCCC2)c(OC)cc1Cl	i	9.8*
Cc1oc2ccc(NS(=O)(=O)c3ccc(C(C)(C)C)cc3)cc2c1C(=O)Nc1ccccc1	-6*	-6
CCOc1ccc(CN(CC)C(=O)c2ccc3c(c2)[nH]c(=O)c(=O)n3CC)cc1OC	i	/
COCCNC(=O)C/C(C)=N/NC(=O)C(=O)NC1CCCCC1	i	/
C/C(=N\NC(=O)c1nnn(-c2nonc2N)c1CN1CCC(C)CC1)c1cccc(Br)c1	-5.7*	-5.7
Cc1ccc(CNC(=O)c2cc(=O)c3ccccc3o2)cc1	i	0.3
